Measurements published in PubChem BioAssay (NCATS).
Inconclusive results are not listed. Where a call stands in place of a potency, no number is given. Values without a mark were called inactive. The source made the active and inactive calls. Calls come from the whole dose curve; as a rule, active = well fitted curve in the direction sought with a large enough effect; inconclusive = small, poorly fitted or top-dose-only effect, or another doubt; inactive = no such curve, though single readings can be large; an effect the other way counts as inactive or inconclusive.

Columns and labels:
[1] = Quantitative highthroughput screen to assess conditional lethalithy of NOMO1 cells grown in RPMI1640 with untreated serum (RPMI+s) (AID 1963876); note: nearly all actives have a fitted effect of over 35% in size
How it was run: (§1)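 Each medium arm—HPLM with 10% dialyzed FBS, or RPMI1640 with 5 mM glucose and 10% untreated or dialyzed FBS—was screened against an 11-point, 3-fold compound titration for 48 h at 37 °C, with CellTiter-Glo luminescence as endpoint.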

[2] = Quantitative highthroughput screen to assess conditional lethalithy of NOMO1 cells grown in Human Plasma-Like Medium with dialyzed fetal bovine serum (HPLM+ds) (AID 1963878); note: nearly all actives have a fitted effect of over 35% in size
How it was run: as §1

[3] = Quantitative highthroughput screen to assess conditional lethalithy of P12 Ichikawa cells grown in Human Plasma-Like Medium with dialyzed fetal bovine serum (HPLM+ds) (AID 1963879); details: Potency: viability; note: nearly all actives have a fitted effect of over 35% in size; for viability: series mostly up to about 46 µM
How it was run: as §1

[4] = Quantitative highthroughput screen to assess conditional lethalithy of P12 Ichikawa cells grown in RPMI1640 with dialyzed fetal bovine serum (RPMI+ds) (AID 1963880); details: Potency: P12-Ichikawa viability; note: nearly all actives have a fitted effect of over 35% in size
How it was run: as §1

[5] = Quantitative highthroughput screen to assess conditional lethalithy of P12 Ichikawa cells grown in RPMI1640 with untreated serum (RPMI+s) (AID 1963881); details: Potency: viability; note: nearly all actives have a fitted effect of over 35% in size; for viability: series mostly up to about 46 µM
How it was run: as §1

[6] = Quantitative highthroughput screen to assess conditional lethalithy of SEM cells grown in RPMI1640 with unreated serum (RPMI+s) (AID 1963883); note: nearly all actives have a fitted effect of over 35% in size
How it was run: as §1

[7] = Quantitative highthroughput screen to assess conditional lethalithy of SEM cells grown in RPMI1640 with dialyzed fetal bovine serum (RPMI+ds) (AID 1963884); note: nearly all actives have a fitted effect of over 35% in size; for viability: series mostly up to about 46 µM
How it was run: as §1

[8] = Quantitative highthroughput screen to assess conditional lethalithy of NOMO1 cells grown in RPMI1640 with dialyzed fetal bovine serum (RPMI+ds) (AID 1963877); note: nearly all actives have a fitted effect of over 30% in size; for viability: series mostly up to about 46 µM
How it was run: as §1

[9] = Quantitative highthroughput screen to assess conditional lethalithy of SEM cells grown in Human Plasma-Like Medium with dialyzed fetal bovine serum (HPLM+ds) (AID 1963882); note: nearly all actives have a fitted effect of over 35% in size; for viability: series mostly up to about 46 µM
How it was run: as §1

[10] = Cellular viability qHTS for adrenocortical cancer (ACC) cell line SW-13 (AID 1963989); details: SW-13 ACC cells viability, CellTiter-Glo, 48 h; activity (max response): stronger effect = lower value; note: nearly all actives have a fitted effect of over 65% in size;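 for activity (max response): cells grown in serum-free medium with ITS supplement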
How it was run: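 48 h treatment, SW-13 in ITS/DMEM serum-free; doses up to 46 uM; readout CellTiter-Glo luminescence; curve fit four-parameter logistic.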

[11] = Cellular viability qHTS for adrenocortical cancer (ACC) cell line NCI-H295R (AID 1963990); note: nearly all actives have a fitted effect of over 60% in size
How it was run: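 Compound titrations (up to 46 uM final) are applied to NCI-H295R cultures for 48 h at 37C. Viable cell number is estimated by CellTiter-Glo signal, normalised to DMSO and doxorubicin controls.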
Potency is the fitted concentration of half-maximal effect.

Compound	Potency [1]	Potency [2]	Potency [3]	Potency [4]	Potency [5]	Potency [6]	Potency [7]	Potency [8]	Potency [9]	activity (max response) [10]	Potency [11]	Potency [10]
CC(C)(O)CC[C@@H](O)[C@](C)(O)[C@H]1CC[C@@]2(O)C3=CC(=O)[C@@H]4C[C@@H](O)[C@@H](O)C[C@]4(C)[C@@H]3CC[C@]12C	inactive	inactive	inactive	inactive	inactive	inactive	inactive	–	–	–	–	–
NC(=O)C1CCCc2c1[nH]c1ccc(Cl)cc21 (stereo not given)	8.33 µM (active)	–	–	–	–	5.26 µM (active)	4.18 µM (active)	8.33 µM (active)	2.35 µM (active)	-13.4%	inactive	–
Cc1cc(O)c2c(c1)C(=O)c1cc(O)cc(O)c1C2=O	inactive	inactive	inactive	inactive	inactive	inactive	inactive	–	inactive	-8.42%	inactive	–
CC(=CC(=O)Nc1ccccc1C(=O)O)c1ccc2ccccc2c1	inactive	inactive	inactive	inactive	inactive	23.5 µM (active)	–	–	–	–	–	–
Cn1cc(-c2cnn3c(N)c(Br)c([C@H]4CCCNC4)nc23)cn1	2.09 µM (active)	1.32 µM (active)	2.96 µM (active)	2.64 µM (active)	2.64 µM (active)	2.35 µM (active)	1.05 µM (active)	–	0.935 µM (active)	–	–	–
Cc1cc(-c2nnc3n2CCCCC3)c(C)n1-c1ccccc1	inactive	inactive	inactive	inactive	inactive	–	inactive	–	inactive	–	–	–
COc1nc(-c2ccc3c(c2)OCO3)n(-c2ccc(NC(=O)CSc3ccccc3)cc2)n1	23.5 µM (active)	20.9 µM (active)	inactive	inactive	inactive	inactive	inactive	–	–	–	–	–
CC(C)c1ccc(Cn2ccc3c4c(N)nc(NC5CC5)nc4ccc32)cc1	10.5 µM (active)	1.05 µM (active)	3.72 µM (active)	2.64 µM (active)	4.69 µM (active)	3.72 µM (active)	3.72 µM (active)	–	1.66 µM (active)	–	1.12 µM (active)	0.398 µM (active)
O=c1[nH]c(=O)n([C@H]2C[C@@H](O)[C@@H](CO)O2)cc1C=CBr	inactive	–	–	inactive	inactive	–	inactive	inactive	–	–	–	–
Cc1cccc(C=NNc2cc(N3CCOCC3)nc(OCCc3ccccn3)n2)c1	2.09 µM (active)	–	–	–	–	11.8 µM (active)	–	1.05 µM (active)	–	–	–	–
